Only some compounds are listed: those with a hit (about 2.2% of all), similar ones and a draw of the others.
aSyn yeast inh = inhibitors of alpha-synuclein toxicity in yeast; Potency, µM (doses to about 46.1 µM), inactives show top-dose growth rescue (activation), hits mostly activators; 370,000 tested, 0.14% active; AID 652106; Yeast expressing alpha-synuclein, growth rescue, BacTiter-Glo, 24 h; also: % of control where 0% means no effect; nearly all actives have a fitted effect of over 65% in size
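Galactose-induced alpha-syn yeast (OD600=0.02, raffinose-pregrown) + pinned cpd, 24 hr, 30 deg C; growth by BacTiter-Glo luminescence. Growth restoration scores as activation.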
FUS suppressor = suppressors of FUS proteinopathy in yeast; S. cerevisiae FUS-expressing, growth rescue, OD600, 24 h; Potency, µM (series often up to 76.6 µM), hits mostly activators; 390,000 tested, 0.24% active; AID 1347120;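 also: plate controls were DMSO vehicle for no effect and reference control for full effect; nearly all actives have a fitted effect of over 55% in size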
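Cultures pregrown in 2.5% raffinose medium are shifted to minimal medium containing 2% galactose to express toxic FUS. Compounds are tested at several concentrations. After 24hr at 30C, growth is quantified at 600 nm absorbance.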
Abeta yeast res = compounds reversing amyloid beta toxicity in yeast. yeast expressing A-beta42, growth rescue, OD600, 48 h; response scale: 0% DMSO, 100% iron-clioquinol control. Potency, µM (top dose mostly 46.1 µM), usual class: activators. 410,000 tested, 0.063% active; also: nearly all actives have a fitted effect of over 55% in size
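Yeast growth medium received pinned compounds, then yeast cells expressing toxic A-beta were added; plates incubated at 30 C for 48 hr. Growth read as absorbance at 600 nm, normalized to DMSO and equimolar FeCl3 plus clioquinol controls.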
Mito fusion act = mitochondrial division inhibition or fusion activation; S. cerevisiae fusion-defective mutant growth rescue, CellTiterGlo 48 h; 320,000 tested, 0.23% active; Potency, µM (series often up to 46.1 µM), for the others: at the top dose growth rescue (activation), actives largely listed as activators; also: % of control where 0% means no effect; nearly all actives have a fitted effect of over 45% in size
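Compounds are tested for their ability to restore growth of mitochondrial fusion-defective yeast strains at non-permissive 37C in YPEG medium over 48 hours. Viability is quantified by luciferase luminescence.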
TDP43 rescue = rescues yeast growth from TDP-43 toxicity. 410,000 tested, 1.8% active. TDP-43 expressing yeast growth rescue, BacTiter-Glo, 24 h. Potency, µM (series often up to 46.1 µM), without a hit: at the highest dose growth rescue (activation), actives largely listed as activators; also: % of control where 0% means no effect; nearly all actives have a fitted effect of over 50% in size
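Yeast expressing TDP-43 (pregrown in raffinose, seeded at OD600=0.02 in galactose medium) exposed to compounds 24 hr at 30 deg C. Growth read by BacTiter-Glo luminescence; rescue of toxicity appears as increased signal.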
Starred values were filed as active, the others as inactive; i = inactive; ? = inconclusive; . = no result given; ! = repeats disagree; [ ] = another dose, or the depositor's remark. Calls follow the shape of the dose curve; as a rule, active = well fitted curve in the direction sought with a large enough effect; inconclusive = small, poorly fitted or top-dose-only effect, or another doubt; inactive = no such curve, though single readings can be large; an effect the other way counts as inactive or inconclusive. Potency is read from the fitted curve at half-maximal effect.

SMILES	aSyn yeast inh	FUS suppressor	Abeta yeast res	Mito fusion act	TDP43 rescue
Cc1ccc(NC(=O)Nc2ccc3nc(N4CCN(C)CC4)cc(C)c3c2)cc1F	.	i	i	.	?
COc1ccc2c(c1OC)CN(C)CCc1cc3c(cc1C(=O)C2)OCO3	1%	i	i	0%	?
Cc1[nH]c2ccccc2c1C(=O)CN1CC=C(c2ccccc2)CC1	0%	i	i	2%	-5%
O=c1[nH]c2ccccc2n1C1CCN(C(c2cccs2)c2nnnn2Cc2ccccc2)CC1 (centres undefined)	5%	?	i	.	21%
O=C(Nc1ccc2c(c1)OCO2)c1cccn(Cc2cccc(F)c2)c1=O	.	i	i	.	11%
COC(=O)C1=C(c2ccc(-c3ccccc3)c(F)c2)C[C@@H]2CC[C@H]1N2C(=O)NCC1CC1	-1%	i	i	20µM*	-29%
O=C(Oc1ccc(Cl)cc1)N1CCOCC1	5%	i	i	0%	20µM*
CCN1C[C@@]2(COC)C3[C@@H](OC)C4[C@@H]1C3([C@@H]1C[C@]3(O)[C@H](OC(=O)c5ccccc5)[C@@H]1[C@]4(OC(C)=O)[C@@H](O)[C@@H]3OC)[C@H](OC)C[C@H]2O	8%	.	.	7%	.
C[C@]12CCC3[C@@H](CC[C@@H]4C[C@H](O)CC[C@]34C)[C@@H]1CCC2=O (some centres undefined)	3%	i	i	19%	?
Cc1ccc(C(=O)Nc2c(C(=O)Nc3ccc(C)c(C)c3)sc3nc(C)cc(C)c23)cc1	.	i	i	.	?
CN(C)c1ccc(/C=C/C=C2/C(=O)NC(=O)N(c3ccccc3)C2=O)cc1	-44%	5.6µM*	i	-17%	-56%
COc1ccc(C(c2c(O)c3ccccc3oc2=O)c2c(C)n(C)n(-c3ccccc3)c2=O)cc1 (centres undefined)	-1%	i	i	-8%	22µM*!
CC12CCC3C(CC=C4CC(O)CCC43C)C1C/C(=C\N1CCCC1)C2=O (centres undefined)	.	.	.	-2%	.
Nc1ccc(Cl)cc1C(=O)c1ccccc1Cl	?	i	i	21%	20µM*
CC(C)CN(CC(C)C)C(=O)C1C2c3ccccc3C(c3ccccc32)C1C(=O)O (centres undefined)	-9%	i	i	-4%	11µM*
C[C@]12CCC(=O)C(O)=C1CC[C@@H]1[C@@H]2CC[C@]2(C)C(=O)CC[C@@H]12	3%	i	i	0%	13µM*
CCCc1cc(N2CCN(c3cccc(C)c3C)CC2)n2cnnc2n1	.	i	i	.	16µM*
COC(=O)C1=C(c2ccc(-c3ccccc3)c(F)c2)C[C@@H]2CC[C@H]1N2C(=O)N1CCCC1	-23%	?	i	8%	25µM*
COC(=O)C1=C(c2ccc(-c3ccccc3)c(F)c2)C[C@@H]2CC[C@H]1N2C(=O)N1CCCCC1	-21%	i	i	-6%	-1%
Cc1ccc(-c2cc(C(F)F)n3ncc(C(=O)N4CCc5ccccc5C4)c3n2)cc1	-2%	i	i	4%	16µM*
CC1OC(O[C@H]2C[C@@H](O)[C@]3(CO)[C@H]4[C@H](O)C[C@]5(C)[C@@H](C6=CC(=O)OC6)CC[C@]5(O)[C@@H]4CC[C@]3(O)C2)C(O)C(O)C1O (some centres undefined)	0%	.	.	.	.
C=CCn1c(O)c(C(CC)=NCCCO)c(=O)[nH]c1=O	-3%	i	i	2%	-7%
COc1ccc(-c2ccc3c(c2)CN(C(=O)C(C)(C)C)Cc2cnnn2-3)cc1	4%	i	i	.	18µM*
Nc1ccc(Cl)cc1C(=O)c1ccccc1	6%	i	i	-5%	-2%[0.397 µM]
C=CCn1c(O)c(C(CC)=NCCC2=CCCCC2)c(=O)[nH]c1=O	.	i	i	13%	18µM*
Cc1ccc(Cl)cc1N1CCN(c2ncnc3c2nc2n3CCCC2)CC1	.	i	i	.	14µM*
Cc1nn(C)c(C)c1/C=C1/CC2C3CC=C4CC(O)CCC4(C)C3CCC2(C)C1=O (centres undefined)	13%	i	i	16µM*	?

Bioassay records from PubChem BioAssay.
